An excerpt weighted towards active compounds, which were near 3% of everything screened.
TRAIL sens C8 – sensitizes caspase-8 expressing cells to TRAIL | inhibition (viability loss, TRAIL sensitization), % at 10 µM | 360,000 compounds, 1% hits | NB7+C8 cells + TRAIL, ATPlite viability luminescence;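 active = compounds causing at least 50% loss of cell viability in the single-dose screen, relative to plate controls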
PPC-1+TRAIL kill – PPC-1 cancer cell killing with TRAIL present; PPC-1 cells + TRAIL, ATPLite viability luminescence; 220,000 compounds, 0.41% hits; cell killing (% activity), % at 4 µM or 5 µM;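 active = cell killing above 50% in the first pass at 4 µM, then a duplicate retest at 5 µM averaging 50% or more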
SENP6 inh – blocks the human protease SENP6; 330,000 compounds, 1.8% hits; Recombinant SENP6 catalytic domain, aminoluciferin luminescence; AID 2599; inhibition, % at 10 µM; Q9GZR1;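 active = inhibition above about 50% at the single tested dose, limit read from the data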
SENP8 block-1 – SENP8 protease inhibition | Q96LD8 | purified SENP8, Z-RLRGG-aminoluciferin cleavage, luminescence | inhibition, % at 10 µM | 330,000 compounds, 1.2% hits | AID 2540; in the data active = inhibition above about 50%
SENP7 inh – inhibitors of human SENP7 protease; 330,000 compounds, 1.5% hits; recombinant SENP7, Z-RLRGG-aminoluciferin luminescence, 40 min; Q9BQF6; inhibition, % at 5 µM; AID 434973;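 active = inhibition above about 50% at the single test dose, limit read from the data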
SENP8 block-2 – blocks human SENP8 cleavage of Nedd8 substrate; recombinant SENP8, Nedd8 substrate fluorescence; inhibition, % at 20 µM; 360,000 compounds, 0.64% hits; Q96LD8; AID 602440; in the data active = inhibition mostly above about 40%, no sharp cut-off; inactive = mostly below about 27%
SENP8 conf – confirmation of human SENP8 protease inhibitors; shares compounds with SENP7 inh; Recombinant SENP8, Z-RLRGG-aminoluciferin luminescence, 60 min; inhibition, % at 12.5 µM; 6,200 compounds, 40% hits;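 active = mean inhibition across replicates above about 50%, limit read from the data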
SENP6 conf – human SENP6 inhibition, confirmed; shares compounds with SENP7 inh; recombinant SENP6, Z-RLRGG-aminoluciferin luminescence; inhibition, % at 12.5 µM; 6,200 compounds, 58% hits
SENP7 conf – confirmation of human SENP7 protease inhibitors; shares compounds with SENP7 inh; recombinant SENP7, Z-RLRGG-aminoluciferin luminescence, 40 min; inhibition, % at 12.5 µM; 6,200 compounds, 69% hits; AID 488917
Casp3 select – selectivity test for SENP inhibitors: human caspase-3 inhibition | shares compounds with SENP7 inh | 6,200 compounds, 60% hits | inhibition, % at 12.5 µM | purified caspase-3, Z-DEVD-aminoluciferin luminescence, 60 min;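 active = mean inhibition above about 50%, limit read from the data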
SENP luc ctr – counter-screen for SENP inhibitors: luminescence interference. shares compounds with SENP7 inh. Pre-incubated SENP8/Z-RLRGG-aminoluciferin, luciferase luminescence interference. 6,200 compounds, 39% hits. AID 488919. inhibition, % at 12.5 µM;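 active = mean inhibition above about 50% when retested at one dose, limit read from the data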
A number is an active result; i = inactive; nt = not tested or not shown.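 The calls were made as follows, unless noted: active = mean inhibition above about 50% in the one-dose retest (limit read from the data); inactive = the rest.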

SMILES | TRAIL sens C8 | PPC-1+TRAIL kill | SENP6 inh | SENP8 block-1 | SENP7 inh | SENP8 block-2 | SENP8 conf | SENP6 conf | SENP7 conf | Casp3 select | SENP luc ctr
Cc1nn(CC(=O)Nc2cccnc2)c(C)c1[N+](=O)[O-] | i | i | i | i | i | i | nt | nt | nt | nt | nt
CC(=O)c1ccc(N/C=C/C(=O)c2ccc(Br)cc2)cc1 | i | nt | i | i | i | i | nt | nt | nt | nt | nt
Cc1ccc(S(=O)(=O)NCCc2ccncc2)cc1[N+](=O)[O-] | i | nt | i | i | i | i | nt | nt | nt | nt | nt
O=C(N/C(=C\c1cccc([N+](=O)[O-])c1)C(=O)N(CCO)CCO)c1ccco1 | i | i | i | i | i | i | nt | nt | nt | nt | nt
Cc1cc(C)cc(C(=O)NC(=S)Nc2ccc3c(c2)OCCO3)c1 | i | i | 84 | i | i | i | i | i | i | i | i
O=C1C=C(Nc2ccccc2O)c2ccccc2C1=O | i | i | 88 | 77 | i | i | i | 86 | 67 | i | i
